TDP1 cell noCPT – qHTS for Inhibitors of human tyrosyl-DNA phosphodiesterase 1 (TDP1): qHTS in cells in absence of CPT; Potency, µM (titrated, usually from 46.2 µM), without a hit: at the highest dose activity change, negative = growth inhibition, usual class: inhibitors; 420,000 tested, 15% active; DT40 Tdp1-/- hTDP1 cells, no CPT, ATP luminescence, 48 h; note: potency is the fitted concentration of half-maximal effect; nearly all actives have a fitted effect of over 55% in size
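Growth of hTDP1-complemented DT40 Tdp1-knockout cells is measured by ATP luminescence after at least 48 hr compound exposure at 37 °C, with DMSO substituting for the 20 nM CPT used in the parallel screen.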
HT1080-NT tox – qHTS for induction of synthetic lethality in tumor cells producing 2HG: qHTS for the HT-1080-NT fibrosarcoma cell line; 360,000 tested, 1.6% active; Potency, µM (titrated, usually from 46.1 µM), for inactives: top-dose activity, negative = less viability, usual class: cytotoxic; HT-1080-NT fibrosarcoma viability, CellTiter-Glo ATP luminescence, 48 h; AID 686970, 2013;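 note: NT is the 2HG producing partner of a matched IDH1 knockdown line; potency is the fitted concentration of half-maximal effect; 0% = DMSO-treated cells and -100% = media-only wells without cells; nearly all actives have a fitted effect of over 55% in size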
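Viability of the 2HG-overproducing fibrosarcoma line after 48 hours of compound exposure at 37 degrees C was determined by luminescence with CellTiter-Glo, and concentration-effect curves were then fitted and categorized.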
TDP1 cell CPT – qHTS for Inhibitors of human tyrosyl-DNA phosphodiesterase 1 (TDP1): qHTS in cells in presence of CPT | chicken DT40 Tdp1-/-;hTDP1 cells + 20 nM CPT, ATP luminescence, 48 h | Potency, µM (top dose mostly 46.2 µM), for inactives: at the highest dose activity change, negative = growth inhibition, usual class: inhibitors | 420,000 tested, 12% active; note: potency is the fitted concentration of half-maximal effect; nearly all actives have a fitted effect of over 55% in size
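Chicken DT40 Tdp1-/- cells stably complemented with human TDP1 were seeded at 400 cells/well in medium containing 20 nM camptothecin, exposed to pin-transferred compounds, and grown at 37 °C for at least 48 hr. Viability was read as ATP luminescence.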
IL-1B inflam inh – qHTS for Inhibitors of Inflammasome Signaling: IL-1-beta AlphaLISA Primary Screen; 360,000 tested, 4.7% active; THP-1 LPS/ATP IL-1B secretion, AlphaLISA, 16 h; active compounds read low; activity change, % at 57.5 µM; in the data active = activity change below about -50%; inconclusive = mostly about -30% to -49%
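THP-1 cells pretreated 1 hr with compounds (up to 57.5 uM final), then stimulated with LPS (250 ng/mL final) plus ATP (1.25 mM final); secreted IL-1B measured by AlphaLISA after 16 hr, decreased signal indicating inhibition.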
uPA surface inh – qHTS for Inhibitors of Cell Surface uPA Generation; cell surface uPA generation assay, qHTS; Potency, µM (highest dose often 38.3 µM), for the others: top-dose activity change, negative = inhibition, hits mostly inhibitors; 330,000 tested, 0.31% active; active = well fitted inhibition curve with a large enough effect; inconclusive = small, poorly fitted or top-dose-only effect; inactive = no such curve, though single readings can be large or run the other way; tested in mouse RAW 264.7 cells; note: potency is the fitted concentration of half-maximal effect; nearly all actives have a fitted effect of over 55% in size
HT1080 IDH1KD tx – qHTS for induction of synthetic lethality in tumor cells producing 2HG: qHTS for the HT-1080-IDH1KD cell line; HT-1080 IDH1 knockdown viability, ATP luminescence, 48 h; Potency, µM (top dose mostly 46.1 µM), inactives show at the highest dose activity, negative = toxicity, actives largely listed as cytotoxic; 360,000 tested, 2% active; AID 686971, 2013;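 note: potency is the fitted concentration of half-maximal effect; 0% = DMSO wells and -100% = cell-free medium wells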
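Assay cells: HT-1080 with IDH1 knockdown, 750 per well, RPMI/5% FBS. Exposure: 48 h at 37 °C following 2 h pre-incubation. Read: CellTiter-Glo luminescence; fitted concentration-response, curve class assigned.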
* marks the source's active call; other numbers are inactive results; ? = inconclusive; · = no result given. Only some compounds are listed: those with a hit (about 19% of all), similar ones and a draw of the others. Unless noted, calls come from the whole dose curve; as a rule, active = well fitted curve in the direction sought with a large enough effect; inconclusive = small, poorly fitted or top-dose-only effect, or another doubt; inactive = no such curve, though single readings can be large; an effect the other way counts as inactive or inconclusive. Unless noted, % is set by controls: 0 for no effect and ±100 for the full control effect.

SMILES	TDP1 cell noCPT	HT1080-NT tox	TDP1 cell CPT	IL-1B inflam inh	uPA surface inh	HT1080 IDH1KD tx
Cc1cccc(CSc2nnc(-c3ccco3)o2)c1	-4.6%	17.4%	8.7%	-20.9	14.1%	17.1%
CS(=O)(=O)Nc1cccc(-c2nc(NCc3ccccc3)c3ccccc3n2)c1	-27.5%	·	?	·	·	·
COc1ccc2c(CN3CCN(Cc4ccccc4)CC3)cc(=O)oc2c1	23.1µM*	2.1%	?	-5.3	·	-15.7%
CC(=O)Nc1ccc(S(=O)(=O)N2CCC(c3ccncc3)CC2)cc1	2.59µM*	·	5.17µM*	·	·	·
COc1ccc(NC(=O)COC(=O)Cc2cccs2)cc1Cl	3.8%	9.7%	15.6%	16.7	·	9.6%
Cc1nn(Cc2ccc(C(=O)N3c4ccc(F)cc4CCC3C)o2)c(C)c1Br (configuration not stated)	16.4µM*	-25.0%	20.6µM*	-6.0	10.3%	-26.2%
Cc1cc(Nc2cccc(Cl)c2)nc(NCc2ccccc2)n1	3.66µM*	?	5.8µM*	-20.0	?	?
C=CC[C@H](CC(=O)N(CCO)Cc1ccccc1)C(=O)N[C@H](C)COC(=O)[C@@H](CC=C)Cc1ccc(F)cc1	20.6µM*	1.6%	?	-16.0	-9.5%	3.1%
COC(=O)C1=C(C)N(C)C(=O)/C1=C\c1ccco1	-19.6%	-1.4%	-0.1%	1.2	-5.1%	2.6%
Cc1cccc(-n2c(CCc3ccccc3)nnc2SCC(=O)c2ccccc2)c1	9.2µM*	1.2%	9.2µM*	-85.6*	-3.4%	-4.4%
CCc1ccc(N(C(=O)c2snc(C(N)=O)c2N)C(C(=O)NC2CCCC2)c2ccco2)cc1 (configuration not stated)	?	?	?	-63.5*	1.6%	?
Cc1ccc(C2CC2c2n[nH]c(=S)n2-c2cccc(Cl)c2)cc1 (configuration not stated)	23.1µM*	-11.3%	?	31.4	3.3%	-14.9%
O=C(COC(=O)c1c[nH]c2ccccc12)NC1CCCCC1	?	10.4%	0.5%	8.6	4.1%	5.3%
C=CCN(CC=C)C(=S)NC(=O)c1ccc(OC)c(Br)c1	5.8µM*	?	11.6µM*	12.3	-13.3%	3.16µM*
Cc1sc2nc(CSCC(=O)NC3(C#N)CCCCC3)[nH]c(=O)c2c1C	?	-1.5%	?	-4.0	1.4%	-4.3%
Cc1cc(S(=O)(=O)N2CCCOC2CNC(=O)C(=O)NCc2cccs2)ccc1F (configuration not stated)	?	-0.9%	?	-2.8	-5.4%	0.8%
Cc1ccc2c(c1)C(=O)C(=O)N2CC(=O)Nc1ccccc1NC(=O)c1ccccn1	5.8µM*	?	5.17µM*	38.9	-3.3%	-3.0%
CC(=O)NC12CC3CC(C1)CC(C(=O)N(C)Cc1cccc(Cl)c1Cl)(C3)C2	-3.0%	3.3%	?	-21.4	5.3%	-4.5%
Cc1ccc(C)c(Nc2cc(C(=O)NC3CCCCC3)c3ccccc3n2)c1	-29.2%	·	-23.6%	·	·	·
CN(Cc1ccccc1)c1nc2c(c(=O)n(C)c(=O)n2C)n1CCCc1ccccc1	16.4µM*	-17.5%	23.1µM*	11.3	1.5%	-26.1%
CCOc1ccc(CN(C)C(=O)CN2C(=O)NC(c3ccccc3)(c3ccccc3)C2=O)cc1	?	?	?	-58.9*	12.2%	?
Cc1c(N=Cc2ccc(O)c(Br)c2)cccc1[N+](=O)[O-]	-20.4%	-6.4%	-0.9%	27.2	1.6%	-5.0%
CC1=CC(C)C2(COC(c3ccc[n+](C)c3)OC2)C(C)C1 (configuration not stated)	3.66µM*	-13.8%	5.8µM*	35.8	-19.7%	-9.4%
COc1cccc(Oc2nc(-c3ccncc3)nc3ccccc23)c1	?	-12.7%	14.6µM*	?	9.5%	-9.8%
Clc1nc2ccccc2cc1/C=N/Nc1nc2ccccc2[nH]1	14.6µM*	?	?	23.2	-10.6%	-5.7%
SMILES	TDP1 cell noCPT	HT1080-NT tox	TDP1 cell CPT	IL-1B inflam inh	uPA surface inh	HT1080 IDH1KD tx
O=C(Nc1ccc(Cl)cc1)NC1CCCC1Cc1ccco1 (configuration not stated)	?	-15.0%	-19.6%	-89.4*	-2.8%	?
NC(=O)CC(NC(=O)c1ccccc1)c1ccc(N2CCc3ccccc3C2)c([N+](=O)[O-])c1 (configuration not stated)	?	-2.5%	?	0.0	-10.8%	-0.2%
O=C(COC(=O)[C@@H]1CCCN1C(=O)c1cccs1)Nc1cccc([N+](=O)[O-])c1	-3.8%	8.3%	-25.9%	7.0	-4.1%	1.4%
NC(=O)CC(NC(=O)c1ccccc1)c1ccc(NCCc2ccc(Cl)cc2)c([N+](=O)[O-])c1 (configuration not stated)	?	?	?	-11.0	2.3%	-26.4%
Nc1c(C(=O)O)sc2nc(-c3ccccc3)cc(-c3ccc(F)cc3)c12	-28.8%	-7.1%	-17.7%	0.0	11.9%	11.0%
CCOc1ccc(N2C(=O)CC(Sc3nc(CC(C)C)ccc3C#N)C2=O)cc1 (configuration not stated)	?	7.7%	23.1µM*	-0.7	-2.7%	-0.2%
COc1ccc(-n2nc3c(N4CCC(C(=O)NCc5ccco5)CC4)nnc(C)c3c2C)cc1	?	0.0%	?	-21.3	4.6%	4.3%
CCOc1ccc(/C=N/NC(=O)c2cc(-c3ccco3)nc3ccccc23)cc1	23.1µM*	?	?	-14.8	-8.4%	-13.1%
Cc1ccc(CCNc2ncnc3onc(C)c23)cc1	0.82µM*	·	1.84µM*	·	·	·
COc1cccc(NC(=O)Cn2c(=O)n(-c3ccc(CC(=O)NCC4CCCO4)cc3)c(=O)c3ccccc32)c1 (configuration not stated)	?	·	-17.9%	·	·	·
Cc1ccc(N(Cc2ccccc2)C(=O)c2cccc(S(=O)(=O)N3CCOCC3)c2)cc1	20.6µM*	-3.0%	?	2.4	-0.6%	-1.6%

Screening results as filed in PubChem BioAssay.
